Screening data from PubChem.
Compounds with a hit are over-represented: about 2.6% of the library has one in this group of screens.
SKOV3 invasion – blocks SKOV3ip1 adhesion and invasion in omental model; SKOV3ip1-GFP adhesion/invasion on 3D omental model, fluorescence; Potency, µM (top dose mostly 45.8 µM), without a hit: top-dose activity change, negative = inhibition, actives largely listed as inhibitors; hit rate 0.1% among 46,000; AID 1963576;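 also: potency is read from the fitted curve at half-maximal effect; plate controls were DMSO wells for no effect and tomatine positive control wells for full effect; nearly all actives have a fitted effect of over 65% in size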
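A 3D layer of primary human omental fibroblasts, mesothelial cells, fibronectin and collagen I, grown 48 hr, received SKOV3ip1-GFP cells in serum-free medium plus compounds at 0.36-46 umol/L. After 2 hr RT and 16 hr 37 C, fixed adherent GFP cells were counted; normalized to DMSO and tomatine.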
PMP22 txn – modulators of PMP22 gene transcription in S16 Schwann cells; S16 Pmp22-F2sN Schwann cells, FLuc/NLuc coincidence luminescence, 24 h; Potency, µM (doses to about 57.5 µM), for inactives: top-dose activity change, negative = inhibition, hits mostly inhibitors; hit rate 2% among 43,000; active = clear falling dose curves in both reporters; inconclusive = both reporters move, but less clearly or upward; inactive = either reporter flat; the % is the NLuc reporter signal; also: potency is read from the fitted curve at half-maximal effect; % is scaled to controls: 0 for no effect and ±100 for the full control effect
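qHTS, 1536-well. Cells seeded, compounds added by pin tool, 24 h 37C. Nano-Glo reagent 1 (lysis/FLuc), 10 min RT, read; Stop&Glo, 10 min RT, read NLuc.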
S16 viability – S16 Schwann cell cytotoxicity. S16 Pmp22-F2sN Schwann cells (luciferase reporters placed in the Pmp22 gene) viability, CellTiter-Glo, 24 h. Potency, µM (titrated, usually from 57.5 µM), without a hit: at the top dose activity change, negative = cytotoxicity, most hits filed as cytotoxic. hit rate 0.48% among 43,000. AID 1508642; also: potency is read from the fitted curve at half-maximal effect; % is scaled to controls: 0 for no effect and ±100 for the full control effect; nearly all actives have a fitted effect of over 65% in size
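CellTiter-Glo counter-screen, qHTS, 1536-well. Cells: S16(c9) Pmp22-F2sN, 500-1,000/well in DMEM + 10% FBS. Cpd 23 nL pin transfer, 24 h, 37C/5% CO2. Read: luminescence, CCD imager.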
pS6 MEF inh – inhibitors of mTORC1 signaling in Tsc2-/- p53-/- MEF cells | Tsc2-/- p53-/- MEF, phospho-rpS6 immunofluorescence/PI, 24 h | Potency, µM (doses to about 38.3 µM), for the others: at the highest dose activity change, negative = inhibition, most hits filed as inhibitors | hit rate 0.78% among 44,000;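 also: potency is read from the fitted curve at half-maximal effect; plate controls were DMSO for no effect and rapamycin for full effect; nearly all actives have a fitted effect of over 50% in size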
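Read-out: phospho-S6 Alexa-488 intensity over PI intensity per well, scored as % active cells using thresholds from rapamycin (7.5 nM) and DMSO controls. Tsc2-/-, p53-/- MEFs exposed to compound for 24 h; PI cell count recorded as viability.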
NLuc saturating – NanoLuc enzyme inhibition artifact for PMP22 screen. shares compounds with PMP22 txn. Secreted NLuc enzyme (filtered S16 cell medium), Nano-Glo luminescence. Potency, µM (series often up to 57.5 µM), inactives show at the highest dose activity change, negative = inhibition, hits mostly inhibitors. hit rate 4% among 690. AID 1508638; also: potency is read from the fitted curve at half-maximal effect; % is scaled to controls: 0 for no effect and ±100 for the full control effect
NLuc Km ctr – inhibits NanoLuc under Km conditions, PMP22 counter-screen. shares compounds with PMP22 txn. secreted NLuc enzyme, coelenterazine luminescence, Km conditions. Potency, µM (titrated, usually from 57.5 µM), for inactives: at the highest dose activity change, negative = inhibition, most hits filed as inhibitors. hit rate 5% among 690. AID 1508639; also: potency is read from the fitted curve at half-maximal effect; % is scaled to controls: 0 for no effect and ±100 for the full control effect
FLuc counter – counter-screen for PMP22 expression modulators: firefly luciferase inhibition. shares compounds with PMP22 txn. purified P. pyralis FLuc, luminescence, 10 min. Potency, µM (titrated, usually from 57.5 µM), for the others: top-dose activity, negative = inhibition, usual class: inhibitors. 690 tested, under 10 active. AID 1508640; also: % of control where 0% means no effect
Target sequence (P08659 whole entry, looked up): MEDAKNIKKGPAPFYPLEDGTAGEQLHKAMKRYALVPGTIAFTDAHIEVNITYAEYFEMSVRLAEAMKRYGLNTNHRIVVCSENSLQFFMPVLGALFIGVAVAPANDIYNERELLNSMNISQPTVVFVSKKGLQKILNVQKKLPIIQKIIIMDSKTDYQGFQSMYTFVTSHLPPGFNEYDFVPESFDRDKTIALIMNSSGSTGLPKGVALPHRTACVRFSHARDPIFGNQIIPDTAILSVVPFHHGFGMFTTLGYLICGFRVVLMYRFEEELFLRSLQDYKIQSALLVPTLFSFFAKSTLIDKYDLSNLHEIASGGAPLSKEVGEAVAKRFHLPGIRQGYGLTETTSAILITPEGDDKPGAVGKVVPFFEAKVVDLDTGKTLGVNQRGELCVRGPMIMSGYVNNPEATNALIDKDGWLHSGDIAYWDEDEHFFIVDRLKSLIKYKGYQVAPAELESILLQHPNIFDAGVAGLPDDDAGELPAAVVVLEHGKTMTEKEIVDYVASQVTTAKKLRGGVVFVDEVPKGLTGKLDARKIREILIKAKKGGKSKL
S16 F2sN tox cnf – S16 Schwann cell cytotoxicity, confirmatory | shares compounds with PMP22 txn | S16 Schwann cells viability, CellTiter-Glo ATP luminescence, 24 h | Potency, µM (series often up to 57.5 µM), for the others: at the highest dose activity change, negative = viability loss, usual class: cytotoxic | hit rate 7% among 690 | AID 1508641; also: potency is read from the fitted curve at half-maximal effect; % is scaled to controls: 0 for no effect and ±100 for the full control effect
PMP22 txn cnf – PMP22 transcription modulation, confirmatory | shares compounds with PMP22 txn | S16 Schwann cells Pmp22-F2sN, dual luciferase, 24 h | Potency, µM (top dose mostly 57.5 µM), without a hit: top-dose activity change, negative = inhibition, actives largely listed as inhibitors | hit rate 22% among 690; active = clear falling dose curves in both reporters; inconclusive = both reporters move, but less clearly or upward; inactive = either reporter flat; the % is the FLuc reporter signal; also: potency is read from the fitted curve at half-maximal effect
PMP22 prot conf – confirmation of modulators of rat PMP22 protein expression. Potency, µM (top dose mostly 27.9 µM), without a hit: at the top dose activity change, negative = inhibition, usual class: inhibitors. AID 1508647. 95 tested, under 10 active. S16 Schwann cells Pmp22-HiBiT, luminescence, 48 h. shares compounds with PMP22 txn
Target sequence (P25094 whole entry, looked up): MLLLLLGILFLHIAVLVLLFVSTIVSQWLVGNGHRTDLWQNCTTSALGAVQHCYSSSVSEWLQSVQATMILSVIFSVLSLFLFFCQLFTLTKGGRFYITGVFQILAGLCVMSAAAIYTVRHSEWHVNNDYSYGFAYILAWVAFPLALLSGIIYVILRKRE
An asterisk follows results filed as active; i = inactive; ? = inconclusive; · = not tested or not shown; [ ] = dose if it differs, or a comment. Unless noted, calls follow the shape of the dose curve; as a rule, active = well fitted curve in the direction sought with a large enough effect; inconclusive = small, poorly fitted or top-dose-only effect, or another doubt; inactive = no such curve, though single readings can be large; an effect the other way counts as inactive or inconclusive.

SMILES | SKOV3 invasion | PMP22 txn | S16 viability | pS6 MEF inh | NLuc saturating | NLuc Km ctr | FLuc counter | S16 F2sN tox cnf | PMP22 txn cnf | others
COCCn1c(CNC(=O)c2cc([N+](=O)[O-])ccc2Cl)nc2cccnc21 | 15% | -18% | 11% | 1% | · | · | · | · | ·
CCOCCCNC(=O)NC(C)c1c(-n2cccc2)sc2c1CCN(CC)C2 (stereo not drawn) | -3% | 16µM* | 1% | 1% | -6% | 0% | 7% | -21% | 14%
COC(=O)c1ccc(NC(=O)CSc2nc(=O)n(Cc3ccco3)c3c2CCC3)cc1 | -6% | 8.3µM* | -11% | -8% | ? | ? | -14% | -1% | -44%
CCOC(=O)c1c(NC(=O)c2ccc(S(=O)(=O)N3CCCC(C)C3)cc2)sc2c1CC(C)(C)NC2(C)C (stereo not drawn) | i | ? | ? | ? | · | · | · | · | ·
O=S(=O)(c1ccccc1)c1nc(-c2ccc(F)cc2)oc1NCc1ccccc1 | -9% | -14% | 19% | -1% | · | · | · | · | ·
CCOc1ccc(-n2ccnc2SCC(=O)Nc2nc3ccc(C)cc3s2)cc1 | 4% | 8.9µM* | 3% | -16% | -2% | ? | -6% | -1% | -21%
N#Cc1c(C(F)(F)F)cc(-c2cccs2)nc1SCC(=O)Nc1ccc(Cl)cc1 | 4% | 19µM* | -5% | ? | -4% | 3% | -5% | 9% | ?
Cc1cc(C)c(NC(=O)Cn2c(=O)n(Cc3ccco3)c(=O)c3ccc(C(=O)NC4CCCC4)cc32)c(C)c1 | -7% | 5µM* | 14% | -7% | -13% | 8% | -17% | 22µM* | 12µM* | PMP22 prot conf=17%
O=C(C=Cc1c(C(=O)O)[nH]c2cc(Cl)cc(Cl)c12)Nc1ccccc1 | -17% | · | · | · | · | · | · | · | ·
COc1ccc(-c2nnc(SCC(=O)NCc3ccccc3)nc2-c2ccc(OC)c(OC)c2)cc1OC | -10% | 7.3µM* | 1% | -12% | ? | ? | 5% | -6% | ?
O=C(Nc1ccc(Cl)c(Cl)c1)N(Cc1c[nH]c2ccccc12)C1CCCCC1 | i | ? | ? | -14% | · | · | · | · | ·
Cc1cccc(N(C)S(=O)(=O)c2ccc(-c3cc(C)no3)s2)c1 | i | 7.6µM* | -17% | -19% | ? | ? | -12% | -14% | ?
COc1cc(Cl)c(NS(=O)(=O)c2ccc(-c3coc(C)n3)cc2)c(OC)c1 | i | 13µM* | -16% | ? | ? | ? | 0% | ? | -13%
COC(=O)c1ccc2c(C(=Nc3ccc(N(C)C(=O)CN4CCN(C)CC4)cc3)c3ccccc3)c(O)[nH]c2c1 | -3% | · | · | · | · | · | · | · | ·
C[C@@H]1CN(CC(=O)Nc2ccc3c(c2)Cc2cccc(-c4cc(=O)cc(N5CCOCC5)o4)c2S3)C[C@H](C)O1 | 5% | · | · | · | · | · | · | · | ·
CCC1=Nc2cc(C(=O)NCc3ccc(C)cc3)ccc2Sc2ccc(C)cc21 | -23% | ? | -8% | -16% | · | · | · | · | ·
CCCCNc1oc(-c2ccc(COc3ccccc3C)o2)nc1C#N | -48% | -12% | -22% | ? | · | · | · | · | ·
COCCCNC(=O)c1ccc(-n2c(-c3ccccc3)cc3c2CCC(C)C3)cc1 (stereo not drawn) | -21% | 18µM* | 8% | 8% | -19% | -2% | -12% | ? | 2.7µM* | PMP22 prot conf=10%
Cc1ccc(C)c(NC(=O)Cn2c(=O)n(Cc3ccccc3)c(=O)c3oc4ccccc4c32)c1 | 11% | 19µM* | 0% | -2% | -12% | -1% | -12% | ? | ? | PMP22 prot conf=?
NC(=O)c1c(OCc2c(F)cc(Br)cc2F)nsc1NC(=O)NCCCCN1CCCC1 | 5% | · | · | · | · | · | · | · | ·
NC(=O)c1ncn([C@@H]2O[C@H](CO)[C@@H](O)[C@@H]2O)c1N | -15% | · | · | · | · | · | · | · | ·
COC1=C2C[C@@H](C)C[C@H](OC)[C@@H](O)[C@@H](C)C=C(C)[C@H](OC(N)=O)[C@@H](OC)C=CC=C(C)C(=O)NC(=CC1=O)C2=O | -5% | · | · | · | · | · | · | · | ·
Cc1c(NC(=O)OC[C@@H]2COCCN2)cn2ncnc(Nc3ccc4c(cnn4Cc4cccc(F)c4)c3)c12 | -15% | · | · | · | · | · | · | · | ·
CCc1ccc(C(=O)Nc2cc(CN3CCN(C)CC3)cc(C(F)(F)F)c2)cc1C#Cc1cnc2ccnn2c1 | 2% | · | · | · | · | · | · | · | ·
COc1cccc(-n2c(SCC(=O)Nc3c(C)cc(C)cc3C)nc3c([nH]c4ccccc43)c2=O)c1 | -16% | 12µM* | -1% | ? | -6% | -11% | 4% | 2% | ?
Cc1ccc(Cl)cc1NC(=O)c1oc2ccc(S(=O)(=O)N3CCC4(CC3)OCCO4)cc2c1C | i | 7.5µM* | 3% | 8% | -11% | 2% | 1% | ? | ?
CCOC(=O)c1c(NC(=O)c2nc(S(C)(=O)=O)ncc2Cl)sc(C(C)=O)c1C | ? | 4.3µM* | ? | 3.7µM* | ? | ? | -10% | 14µM* | 3.4µM* | PMP22 prot conf=?
CCc1nnc(SCC(=O)N(C)c2ccccc2)c2cc3sccc3n12 | -8% | 13µM* | ? | 1% | ? | ? | -12% | -13% | ?
COC(=O)c1c(NC(=O)c2cc(OC)c(OC)c(OC)c2Br)sc2c1CCC(C)C2 (stereo not drawn) | 6% | 0% | -9% | -1% | · | · | · | · | ·
